# Experimental data reported in PubChem BioAssay.
# Assay: probe aEGFR binding to arrayed compounds – biochemical, biotinylated probe, 635/667 nm fluorescence, primary screen (AID 1097);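 further: probe is a biotinylated anti-EGFR antibody binding compounds printed on slides; score combines fluorescence near 667 nm and signal to noise of each spot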
# Details: small-molecule microarray, higher = more signal
row,SMILES,composite z-score
1,CCCCCCCCCC(O)C1C=CC2C(=O)N(c3ccccc3)C(=O)C2N1Nc1cc(OC)c(OC)c(OC)c1 (stereo not drawn),-0.0978
2,COc1cc(C(O)C2C=CC3C(=O)N(C)C(=O)C3N2Nc2ccccc2)cc(OC)c1OC (stereo not drawn),0.197
3,CCOC(=O)C1=C[C@@H](C(C)C)N(S(=O)(=O)c2ccc(C)cc2)[C@H]1c1ccc(C(F)(F)F)cc1,-0.0122
4,CC(C)C(CO)N1C(=O)[C@@H]2C3C(=O)OCCC/C=C\[C@H]3OC23C=CCN(c2ccc4ccccc4c2)C(=O)[C@@H]13 (stereo partly drawn),-0.203
5,CCCCN1CC=CC23O[C@@H]4/C=C\CCCOC(=O)C4[C@H]2C(=O)N(CCO)[C@@H]3C1=O (stereo partly drawn),-0.385
6,CC(C)C(CO)N1C(=O)[C@@H]2C3C(=O)OCCC/C=C\[C@H]3OC23C=CCN(Cn2nnc4ccccc42)C(=O)[C@@H]13 (stereo partly drawn),-0.268
7,C=CC[C@@]1(C(=O)NCCCOC)N=C(c2ccc(OCCCO)cc2)O[C@@H]1c1ccccc1N=[N+]=[N-],-0.019
8,C=CCNC(=O)[C@@H]1[C@H]2C(=O)O[C@H](c3ccccc3)[C@H](c3ccccc3)N2[C@H](c2ccccc2OCCO)[C@@]12C(=O)N(C(=O)OCCOC)c1ccc(C#CC3(O)CCCCCC3)cc12,-0.0177
9,COCCOC(=O)N1C(=O)[C@@]2(c3cc(C#CCC(C(=O)OC)C(=O)OC)ccc31)[C@H](c1ccc(OCCO)cc1)N1[C@H](c3ccccc3)[C@H](c3ccccc3)OC(=O)[C@H]1[C@@H]2C(=O)N1CCc2cc(OC)c(OC)cc2C1,0.091
10,C=CCN1C(=O)[C@]2(CCC(=O)OC(C)(C)C)N=C(c3ccc(OCCCO)cc3)O[C@@H]2c2ccccc21,0.401
11,C#CCN(Cc1ccccc1Br)[C@H](/C=C/c1ccccc1)[C@@H](O)Cc1ccccc1,-0.397
12,O=C1N(CCS(=O)(=O)c2ccccc2)c2ccccc2[C@H]2OC(c3ccc(OCCCO)cc3)=N[C@@]12Cc1ccccc1,0.263
13,COCCOC(=O)N1C(=O)[C@@]2(c3cc(C#CC4(O)CCCCCC4)ccc31)[C@H](c1ccc(O)cc1)N1[C@H](c3ccccc3)[C@H](c3ccccc3)OC(=O)[C@H]1[C@@H]2C(=O)N1CCN(c2ncccn2)CC1,-0.0234
14,CO[C@H]1O[C@H](CO)[C@@H](OC(=O)Nc2ccccc2)[C@H](OC(=O)c2cc3ccccc3[nH]2)[C@H]1OC(=O)c1cc2ccccc2[nH]1,0.0153
15,O=C1O[C@@H](c2ccccc2)[C@@H](c2ccccc2)N2[C@@H](c3ccc(OCCO)cc3)[C@]3(C(=O)Nc4ccc(C#CC5=CCCCC5)cc43)[C@@H](C(=O)NC[C@H](O)c3ccccc3)[C@H]12,-0.246
16,CC1CC/C=C\[C@H]2OC34C=CCN(c5ccc6ccccc6c5)C(=O)[C@H]3N(CCCO)C(=O)[C@@H]4C2C(=O)O1 (stereo partly drawn),-0.193
17,CC(C)C(O)C1C=CC2C(=O)N(c3ccccc3)C(=O)C2N1Nc1ccccc1 (stereo not drawn),-0.0023
18,CC(C)C(CO)N1C(=O)[C@@H]2[C@H]3C(=O)OCC=C[C@H]3OC23C=CCN(c2ccc(Cl)cc2)C(=O)[C@@H]13 (stereo partly drawn),-0.068
19,CCOC(=O)C[C@H]1[C@H](OC(=O)Cc2ccc3c(c2)OCO3)[C@@H](NC(=O)c2ccc3ccccc3n2)c2cc(OCCCO)ccc2N1C(=O)c1ccc2ccccc2n1,-0.124
20,CCCC=C(CCC)[C@@H](NC(=O)C(C)(C)C)c1ccc(C(=O)OC)cc1,-0.0023
21,COC(=O)[C@@]1(Cc2ccccc2)[C@H]2c3cc(C(=O)N4CCCC4)n(CCc4ccccn4)c3C[C@H]2CN1C(=O)c1ccccc1,0.338
22,CC(C)c1ccc(NN2C(C(O)c3ccc(C#N)cc3)C=CC3C(=O)N(c4ccccc4)C(=O)C32)cc1 (stereo not drawn),0.16
23,COc1ccc([Si](C)(C)[C@H]2[C@H](CC(=O)N3Cc4ccccc4C[C@H]3CO)O[C@@]3(C(=O)N(Cc4ccc(N5CCOC5=O)cc4)c4ccccc43)[C@@H]2C)cc1,-0.022
